# Data from ChEMBL document CHEMBL3988442, “University of Dundee, Small-Polar-MMV Screening Library” (2021).
# Hit rate of the full screen: of about 48,000 compounds, about 13,000 (27%) showed an effect of 50% or more. The list shows a part of the results.
# System: Wolbachia pipientis
# Assay: Anti-Wolbachia Cell-Based Screen
# Format: functional
# Parameters: scale not given: in the data most compounds retested in dose-response had high values
# Conditions: 5 µM
row,Compound,Percent Effect
1,CN(C)CC(=O)N1CCc2ncnc(-c3ccsc3)c2CC1,-2.469%
2,CSc1ccccc1CN1CCn2nc(CNC(C)=O)cc2C1,-10.31%
3,Cc1ccc2[nH]c(CO[C@H]3CN(C(=O)C4CC4)C[C@H]3F)nc2c1,-10.96%
4,Cc1nnc([C@@H]2CC[C@@H]3[C@@H](CCN3C3CCC3)O2)o1,107.1%
5,Cc1cn(CC(=O)NC2CCC3(CC2)OCCO3)c2ccccc12,-12.26%
6,c1ccc(CN2CCC(CCNc3ncnc4c3CCNCC4)C2)cc1 (stereo unspecified),82.99%
7,CCCN(C)c1ccc(C(=O)Nc2c(C)nn(C(C)C)c2C)cc1,9.882%
8,CCN(CC)C1CCN(C(=O)Nc2cc(F)c(OC)c(F)c2)C1 (stereo unspecified),-0.1207%
9,Cn1c(C(=O)N2CCC(C(N)=O)C2)c(Cl)c2ccccc21 (stereo unspecified),50.27%
10,COc1ccc(-c2noc([C@@H](C)NC(=O)NC(C)(C)C)c2C(=O)O)cc1,-18.05%
11,O=C(O)C(F)(F)F.O=C(O)C(F)(F)F.O=C(c1ccc[nH]1)N1CCc2c(COCc3ccncc3)cncc2C1,-6.376%
12,CCCS(=O)(=O)N1CCC(c2ccc(OC)cc2)CC1,-3.773%
13,CCC[C@H]1CN(CCOC)C[C@@H]1NC(=O)Cn1cc(C)cn1,-1.609%
14,O=C1CC(c2ccc(F)cc2)Cc2[nH]c(=O)c(C(=O)O)cc21 (stereo unspecified),-7.153%
15,Cn1ncc2ccc(C3CCCN(Cc4cccs4)C3)nc21 (stereo unspecified),161.9%
16,OC1(CN2CCCC2)COCCN(c2nccs2)C1 (stereo unspecified),-1.349%
17,CNc1nc(N2CCN(Cc3ccsc3)C(CCO)C2)nc2c1CCC2 (stereo unspecified),-11.96%
18,CN(C)C(=O)c1nc(-c2ccc(S(C)(=O)=O)cc2)c2cnccn12,107.6%
19,COc1cc(Cl)c(C)cc1-n1nnc(C(=O)O)c1C,4.448%

row,Compound,Percent Effect
1,Cc1noc(CN2CCN(Cc3cccs3)CC2)n1,0.5359%
2,CCOCC(=O)Nc1ncn(Cc2cccc(Br)c2)n1,5.844%
3,CCn1c(C(=O)N2CCN(CC[S+](C)[O-])CC2)cc2ccccc21 (stereo unspecified),101.9%
4,O=C(O)[C@@H]1CN(C(=O)CCc2ccccn2)C[C@H]1c1ccccc1,11.77%
5,COc1ccc(CN2CCC3(CC(Nc4ccncn4)C3)C2)c(OC)c1 (stereo unspecified),2.421%
6,N#CCCN(Cc1ccccn1)C(=O)Nc1cccc(F)c1,3.903%
7,CN1CCCN(C(=O)c2cc3c(s2)CCN3C(=O)C2CC2)CC1,2.998%
8,CNC(=O)c1csc(-c2ccoc2)n1,6.478%
9,CN(CCc1cccs1)C1CCCN(Cc2noc(C3CC3)n2)C1 (stereo unspecified),-17.24%
10,CN1C(=O)CC(C(=O)O)C12CCN(Cc1ccc(Cl)cc1F)CC2 (stereo unspecified),5.202%
11,COc1ccccc1C(C)(C)NCc1ccc(C)o1,6.664%
12,Cc1cnc(N2Cc3nccn3CC(Cn3ncccc3=O)C2)nc1.O=C(O)C(F)(F)F (stereo unspecified),104.6%
13,O=C(OCc1ccccc1)N1CC[C@H]2CC(CO)O[C@@H]2C1 (stereo partly specified),-8.669%
14,COc1ccc(NC(=O)N2CCC(c3noc(C)n3)CC2)cc1C,-0.09079%
15,O=C(CCN1CCOCC1)N1CCC(Cc2ccc(CO)cc2)C1 (stereo unspecified),-13.67%
16,Cc1nc(-c2ccc(CNS(=O)(=O)N(C)C)cc2)ccc1C(N)=O,115%
17,CC(C)[C@H]1CN(C(=O)CO)C[C@@H]1N(C)C,109.8%
18,Cc1cnn(CC(=O)NC2CCCc3cc(OC(F)F)ccc32)c1 (stereo unspecified),-5.352%
19,Cc1ccc(OCC(C)NS(=O)(=O)Cc2ccon2)cc1 (stereo unspecified),103.4%

row,Compound,Percent Effect
1,COc1ccc2[nH]cc(C(=O)N3C[C@@H](O)[C@H](N4CCOCC4)C3)c2c1,129.4%
2,CN1CCC(N(C)CCC(=O)N2CCN(Cc3cccc(F)c3)CC2)C1 (stereo unspecified),-12.08%
3,Cc1ncc2c(n1)CCN(Cc1ncc(C(C)(C)C)o1)C2,1.311%
4,CC(C)S(=O)(=O)C(C)C(=O)Nc1ccc2oc(C3CC3)nc2c1 (stereo unspecified),-8.387%
5,Fc1ccccc1Cc1noc(CN2CCCC(CN3CCCC3)C2)n1 (stereo unspecified),-1.357%
6,O=C(NCC1CCS(=O)(=O)C1)c1ccc2cccc(Cl)c2n1 (stereo unspecified),-11.54%
7,CC(C)(C)C(=O)NCCC(=O)N1CCC(Nc2cccnn2)CC1,101.9%
8,Cc1ncc2c(n1)CCN(C(=O)Cc1c(C)noc1C)C2,-7.344%
9,CNC(=O)CNC(=O)Nc1ccc(F)c(Br)c1,3.521%
10,Cc1cccc(CN2CCC3(CCCN(Cc4cnn(C)c4)C3)C2)n1.O=C(O)C(F)(F)F.O=C(O)C(F)(F)F (stereo unspecified),99.91%
11,COc1cccc(S(=O)(=O)CCN2CCCC2c2ccc[nH]2)c1 (stereo unspecified),-2.252%
12,CN(C)C(CNC(=O)c1cccc(-n2cnnn2)c1)c1ccccc1Cl (stereo unspecified),-8.623%
13,CC[C@@]1(O)CCN(C(=O)CN(C)Cc2ccc(F)cc2)C[C@H]1O,-15.44%
14,CCCN1CCCC2(CCN(c3nc(C)nc4ccsc34)C2)C1=O (stereo unspecified),-5.221%
15,O=c1oc(-c2ccc(F)cc2)nn1CN1CCCCC1,107.7%
16,CCCN(CCC)C1(Cc2cc(-c3cccc(O)c3)on2)COC1,-7.184%
17,Cc1nn(C)c(N(C)C)c1CNCc1cnn(Cc2ccccc2)c1,0.347%
18,CC(C)Cc1ncc2c(n1)CN(C(=O)c1ccc(Cn3ccnc3)o1)C2,-18.35%
